# Reference: PubChem BioAssay
# Activity calls are given as the source filed them.
# How the values were obtained:
# Albumin (Bos taurus) = Albumin (Bos taurus) (UniProt P02769); test: bovine serum albumin binders on microarray, profiling panel, artefact control for SMM control protein annotation, biochemical, small-molecule microarray, Alexa647 label, 635/667 nm fluorescence (AID 1118); details: BSA-A647 binding, fluorescence 635 nm, higher = more signal;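 also: score merges 667 nm emission intensity and signal-to-noise per printed compound spot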
# Chain of Albumin (Bos taurus) (P02769 whole entry, looked up): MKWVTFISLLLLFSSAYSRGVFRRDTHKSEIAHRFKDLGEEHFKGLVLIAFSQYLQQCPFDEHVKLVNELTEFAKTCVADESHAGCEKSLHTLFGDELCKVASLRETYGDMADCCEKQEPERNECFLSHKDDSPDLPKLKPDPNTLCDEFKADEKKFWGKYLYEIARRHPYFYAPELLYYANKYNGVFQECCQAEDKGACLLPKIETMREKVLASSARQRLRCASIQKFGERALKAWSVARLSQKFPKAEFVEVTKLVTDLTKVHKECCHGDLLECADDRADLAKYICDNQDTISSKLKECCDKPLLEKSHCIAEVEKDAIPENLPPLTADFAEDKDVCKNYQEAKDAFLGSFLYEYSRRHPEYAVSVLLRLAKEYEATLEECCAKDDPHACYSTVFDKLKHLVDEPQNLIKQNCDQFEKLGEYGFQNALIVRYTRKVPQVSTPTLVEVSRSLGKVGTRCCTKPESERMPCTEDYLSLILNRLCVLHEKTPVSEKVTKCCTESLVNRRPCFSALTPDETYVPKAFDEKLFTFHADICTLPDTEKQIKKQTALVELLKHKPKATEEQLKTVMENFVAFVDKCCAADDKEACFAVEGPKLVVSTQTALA
# [1] = small-molecule microarray binders of probe aXIP, primary screen, biochemical, NeuroSMM set, 635/667 nm fluorescence (AID 1119); details: higher = more signal, called active from +8 up or from −8 down;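 also: probe is the protein aXip251-270 applied at 1 µg/mL to compound-printed slides; binding of probe to printed compounds measured as 667 nm fluorescence plus signal to noise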
# [2] = small-molecule binders of probe aNOTCH3, primary screen, biochemical, small-molecule microarray, 635/667 nm fluorescence (AID 1120); details: higher = more signal;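 also: probe is a biotin-tagged antibody raised against NOTCH3 rather than NOTCH3 protein; score merges spot fluorescence near 667 nm with spot signal to noise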
# [3] = small-molecule binders of probe aNOTCH2, primary screen, biochemical, small-molecule microarray, 635/667 nm fluorescence (AID 1121); details: higher = more signal;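 also: score merges feature fluorescence read at 667 nm with its signal to noise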
# [4] = biological target: Carbonic anhydrase 2 (Homo sapiens) (UniProt P00918); test: CAII small-molecule binders, profiling panel, biochemical, small-molecule microarray, Alexa647-labelled CAII (AID 1122); details: CAII-A647 binding fluorescence, higher = more signal
# [5] = COS7 lysate on small-molecule microarray, probe aHis, 635 nm (AID 1123); details: COS7 cell lysate, fluorescence, higher = more signal;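 also: z-score combines 667nm fluorescence intensity with signal-to-noise per printed compound spot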
# [6] = compound binding in COS7 lysate, probe aLAP1, primary screen, cell lysate, small-molecule microarray (AID 1124); details: probe aLAP1, fluorescence, higher = more signal;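 also: lysate comes from COS7 cells expressing LAP1 and is applied at 0.3 µg/mL; score merges spot fluorescence near 667 nm with signal-to-noise over triplicate slides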
# Sam68 (KHDRBS1) = test: Sam68 small-molecule binders, primary screen, biochemical, small-molecule microarray, 635 nm fluorescence (AID 1125); details: small-molecule microarray binding, higher = more signal;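 also: score merges 667 nm channel intensity with signal to noise over triplicate slides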
# [7] = system: Chordin-like protein 2 (CHRDL2); test: CHRDL2 small-molecule binders, primary screen, biochemical, small-molecule microarray, 635 nm fluorescence (AID 1126); details: small-molecule microarray binding, fluorescence 635 nm; higher = more signal;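 also: printed compound slides probed with Chrdl2 protein at 4 µg/mL for 1 h at 4 C; score merges 667 nm emission intensity with signal to noise over three replicate slides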
# [8] = biological target: Concanavalin-A (Canavalia ensiformis) (UniProt P02866); test: ConA small-molecule binders, primary screen, artefact control for SMM control protein annotation, biochemical, small-molecule microarray, Alexa647 label, 635 nm (AID 1127); details: ConA-A647 binding fluorescence, higher = more signal;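 also: z combines 667 nm emission intensity with signal-to-noise across three replicate slides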
# Chain of Concanavalin-A (Canavalia ensiformis) (P02866 whole entry, looked up): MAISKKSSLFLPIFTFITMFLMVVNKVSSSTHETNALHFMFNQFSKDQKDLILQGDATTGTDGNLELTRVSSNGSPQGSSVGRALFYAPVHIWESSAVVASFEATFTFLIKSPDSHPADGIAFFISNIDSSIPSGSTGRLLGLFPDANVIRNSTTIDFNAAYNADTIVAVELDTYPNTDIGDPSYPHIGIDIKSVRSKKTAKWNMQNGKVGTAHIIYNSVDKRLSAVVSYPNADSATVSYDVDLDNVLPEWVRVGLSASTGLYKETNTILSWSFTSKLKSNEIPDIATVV
# [9] = anti-His antibody binders, primary screen, artefact control for SMM control protein annotation, biochemical, small-molecule microarray, 635 nm fluorescence (AID 1128); details: anti-His Alexa647 antibody binding, higher = more signal;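 also: score merges feature fluorescence with signal-to-noise for each printed compound spot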
# [10] = system: Human papillomavirus type 1a E7 protein (residues 1-88); test: HPV1a E7 small-molecule binders, primary screen, biochemical, small-molecule microarray, residues 1-88, 635 nm (AID 1129); details: small-molecule microarray binding, fluorescence 635 nm; higher = more signal
# [11] = biological target: Focal adhesion kinase 1 (Homo sapiens) (UniProt Q05397); test: small-molecule microarray binders of FAK, primary screen, biochemical, 635/667 nm fluorescence, BSA, DTT (AID 1130); details: PTK2 binding, 635 nm fluorescence, higher = more signal;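 also: composite of spot emission at 667 nm and signal to noise over triplicate slides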
# Chain of Focal adhesion kinase 1 (Homo sapiens) (Q05397 whole entry, looked up): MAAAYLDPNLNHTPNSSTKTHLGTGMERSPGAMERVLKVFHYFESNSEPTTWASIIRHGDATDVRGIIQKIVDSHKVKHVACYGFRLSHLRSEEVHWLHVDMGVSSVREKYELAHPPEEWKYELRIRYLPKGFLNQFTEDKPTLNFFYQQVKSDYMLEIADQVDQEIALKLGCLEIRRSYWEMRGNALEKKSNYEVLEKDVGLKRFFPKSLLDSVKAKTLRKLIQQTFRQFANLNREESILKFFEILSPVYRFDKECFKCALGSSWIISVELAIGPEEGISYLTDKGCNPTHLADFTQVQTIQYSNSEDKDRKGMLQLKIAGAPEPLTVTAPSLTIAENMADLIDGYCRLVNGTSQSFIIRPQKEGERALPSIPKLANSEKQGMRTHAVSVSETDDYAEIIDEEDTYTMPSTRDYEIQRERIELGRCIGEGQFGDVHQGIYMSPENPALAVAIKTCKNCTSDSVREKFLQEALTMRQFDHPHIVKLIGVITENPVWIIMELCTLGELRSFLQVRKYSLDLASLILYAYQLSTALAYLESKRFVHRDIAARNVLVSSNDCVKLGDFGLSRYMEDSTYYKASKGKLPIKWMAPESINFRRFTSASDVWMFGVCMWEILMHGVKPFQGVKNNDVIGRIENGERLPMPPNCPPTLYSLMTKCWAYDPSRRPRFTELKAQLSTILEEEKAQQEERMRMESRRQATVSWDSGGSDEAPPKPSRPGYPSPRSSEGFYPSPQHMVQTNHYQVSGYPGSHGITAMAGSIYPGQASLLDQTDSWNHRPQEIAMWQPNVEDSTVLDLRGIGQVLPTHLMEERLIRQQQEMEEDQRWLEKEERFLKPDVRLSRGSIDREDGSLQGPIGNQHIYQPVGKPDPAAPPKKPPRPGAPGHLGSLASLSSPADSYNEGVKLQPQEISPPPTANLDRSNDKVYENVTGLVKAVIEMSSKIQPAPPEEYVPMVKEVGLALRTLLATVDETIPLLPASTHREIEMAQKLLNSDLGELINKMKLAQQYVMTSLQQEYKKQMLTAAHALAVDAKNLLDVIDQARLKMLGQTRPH
# [12] = system: Fibrinogen (Alexa647-labelled); test: fibrinogen binders on compound microarrays, profiling panel, artefact control for SMM control-protein annotation, biochemical, small-molecule microarray, 635/667 nm fluorescence (AID 1131); details: fibrinogen-A647 binding fluorescence, higher = more signal;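 also: z-score merges 667 nm fluorescence with per-spot signal-to-noise over triplicate slides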
# [13] = biological target: Follistatin (Homo sapiens) (UniProt P19883); test: follistatin binders on small-molecule microarrays, primary screen, biochemical, small-molecule microarray, 635/667 nm fluorescence (AID 1132); details: FST binding, 635 nm fluorescence, higher = more signal
# Chain of Follistatin (Homo sapiens) (P19883 whole entry, looked up): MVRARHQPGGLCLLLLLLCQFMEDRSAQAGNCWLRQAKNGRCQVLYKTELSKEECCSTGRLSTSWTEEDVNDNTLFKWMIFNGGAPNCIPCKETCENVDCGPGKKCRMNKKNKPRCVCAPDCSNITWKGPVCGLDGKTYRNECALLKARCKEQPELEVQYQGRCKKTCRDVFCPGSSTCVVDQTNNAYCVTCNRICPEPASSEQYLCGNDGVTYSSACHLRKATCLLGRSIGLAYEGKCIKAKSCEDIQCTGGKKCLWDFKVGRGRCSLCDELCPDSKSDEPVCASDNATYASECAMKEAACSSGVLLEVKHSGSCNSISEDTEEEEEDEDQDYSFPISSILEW
# [14] = biological target: Fibroblast growth factor 2 (Homo sapiens) (UniProt P09038); test: FGF2 binders on small-molecule microarrays, primary screen, biochemical, small-molecule microarray, 635/667 nm fluorescence (AID 1133); details: small-molecule microarray binding, FGF2, fluorescence 635/667; higher = more signal
# Chain of Fibroblast growth factor 2 (Homo sapiens) (P09038 whole entry, looked up): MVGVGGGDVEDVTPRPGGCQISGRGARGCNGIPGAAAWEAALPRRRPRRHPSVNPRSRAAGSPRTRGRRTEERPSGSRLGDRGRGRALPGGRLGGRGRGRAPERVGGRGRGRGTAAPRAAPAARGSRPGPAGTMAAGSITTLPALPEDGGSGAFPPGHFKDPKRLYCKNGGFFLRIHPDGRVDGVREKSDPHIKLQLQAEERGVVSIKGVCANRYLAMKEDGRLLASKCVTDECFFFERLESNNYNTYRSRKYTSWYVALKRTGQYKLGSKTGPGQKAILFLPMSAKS
# [15] = mitochondrial membrane potential change in A549 cells, profiling panel, cell-based, JC-1 fluorescence, basal, 24 h, 100 nL (AID 1138); details: higher = more signal;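 also: A549 lung adenocarcinoma cells under basal conditions with no added stimulus; test concentration not given here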
# Lefty1 = Lefty1 binders on small-molecule microarrays, primary screen, biochemical, small-molecule microarray, 635/667 nm fluorescence (AID 1139); details: small-molecule microarray binding, fluorescence 635/667; higher = more signal
# [16] = system: wheat germ agglutinin (Triticum aestivum), Alexa647-labelled; test: wheat germ agglutinin binders on compound microarrays, profiling panel, artefact control for SMM control-protein annotation, biochemical, small-molecule microarray, 635/667 nm fluorescence (AID 1140); details: WGA-A647 binding, 635 nm fluorescence, higher = more signal;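 also: score merges 667 nm feature emission with signal to noise over triplicate slides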
# [17] = biological target: Luciferin 4-monooxygenase (Photinus pyralis) (UniProt P08659); test: firefly luciferase enzyme inhibitors, primary screen, biochemical, luminescence, purified enzyme, 2006 set (AID 1141); details: SteadyGlo luminescence, 30 min, higher = more signal, called active from +8 up or from −8 down;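 also: cell-free assay with purified firefly luciferase at 100 ng per well in PBS; test concentration not given here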
# Chain of Luciferin 4-monooxygenase (Photinus pyralis) (P08659 whole entry, looked up): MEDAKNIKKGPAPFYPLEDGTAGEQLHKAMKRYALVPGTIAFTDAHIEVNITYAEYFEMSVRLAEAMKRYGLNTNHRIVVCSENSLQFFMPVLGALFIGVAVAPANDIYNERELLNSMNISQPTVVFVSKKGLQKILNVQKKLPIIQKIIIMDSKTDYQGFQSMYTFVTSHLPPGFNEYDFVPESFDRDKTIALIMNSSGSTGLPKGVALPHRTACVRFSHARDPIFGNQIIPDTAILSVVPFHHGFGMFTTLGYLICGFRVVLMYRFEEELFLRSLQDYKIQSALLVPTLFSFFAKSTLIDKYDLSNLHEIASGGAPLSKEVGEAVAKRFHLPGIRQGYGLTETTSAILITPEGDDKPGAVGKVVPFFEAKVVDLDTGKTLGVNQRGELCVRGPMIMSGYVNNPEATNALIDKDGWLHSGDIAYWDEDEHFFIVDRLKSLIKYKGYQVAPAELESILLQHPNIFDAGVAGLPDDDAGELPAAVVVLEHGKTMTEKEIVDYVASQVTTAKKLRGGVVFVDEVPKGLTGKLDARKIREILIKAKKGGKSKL
Compound,composite z-score (Albumin (Bos taurus)),composite Z-score [1],composite z-score [2],composite z-score [3],composite z-score [4],composite z-score [5],composite z-score [6],composite z-score (Sam68 (KHDRBS1)),composite z-score [7],composite z-score [8],composite z-score [9],composite z-score [10],composite z-score [11],composite z-score [12],composite z-score [13],composite z-score [14],z-score [15],composite z-score (Lefty1),composite z-score [16],z-score [17]
CCCCCN1CC=CC23O[C@@H]4/C=C\CCCOC(=O)C4[C@H]2C(=O)N(CCCCCCO)[C@@H]3C1=O (stereo not given in full),-0.0739,-0.328 (inactive),-0.262,-0.153,0.858,2.05,1.14,-0.542,-1.01,-0.74,0.599,0.906,0.929,-2.05,-0.679,-0.964,1.05,0.0393,1.14,-3.28 (inactive)
COC(=O)[C@@]1(Cc2ccccc2)[C@H]2c3cc(C(=O)N(C)C)n(Cc4cc(C)n(C)n4)c3C[C@H]2CN1C(=O)c1ccccc1,1,-0.138 (inactive),0.718,0.258,0.931,2.63,0.993,0.812,-0.979,0.711,1.95,1.13,0.57,-0.103,0.229,-0.768,-0.127,-0.169,0.889,0.887 (inactive)
O=C1OCC=C[C@H]2OC34C=CCN(c5ccc6ccccc6c5)C(=O)[C@H]3N(CCCO)C(=O)[C@@H]4[C@@H]12 (stereo not given in full),0.314,0.102 (inactive),-0.256,-0.07,0.709,-0.559,1.26,-1.39,-0.824,-0.223,-0.349,-0.92,-0.409,-0.669,0.0786,-0.989,-0.506,-0.11,-0.645,-0.18 (inactive)
CS(=O)(=O)CCOC(=O)C1=CC(CCCO)=CC(c2cccs2)N(Cc2cc3c(cc2Br)OCO3)C=C1C(=O)OCCS(C)(=O)=O (stereo not given),0.974,1.05 (inactive),0.183,-0.0149,0.337,1.64,0.817,1.3,0.164,0.986,1.16,1.21,1.11,1.01,1.28,0.564,1.26,1.22,1.05,-1.16 (inactive)
C=CCNC(=O)[C@@H]1[C@H]2C(=O)O[C@H](c3ccccc3)[C@H](c3ccccc3)N2[C@H](c2ccc(O)cc2)[C@@]12C(=O)N(C(=O)OCCOC)c1ccccc12,0.752,-0.155 (inactive),-0.0716,-0.143,0.519,2.23,0.334,1.28,-0.49,-0.18,1.92,1.21,0.419,0.945,0.714,-0.145,-0.595,0.522,0.795,-0.355 (inactive)
[N-]=[N+]=Nc1ccccc1[C@@H]1OC(c2ccc(OCCCO)cc2)=N[C@]1(CCS(=O)(=O)c1ccccc1)C(=O)N1CCOCC1,0.815,0.167 (inactive),0.287,0.0263,0.618,2.89,0.483,1.29,-0.535,1.1,1.48,1.26,0.488,1.02,1.33,0.544,1.13,0.541,1.3,-12.9 (active)
